The text below walks through data of ChEMBL document CHEMBL3988442, “University of Dundee, Small-Polar-MMV Screening Library” (2021).

In this assay the test system is Leishmania donovani. The experiment in a line: Leishmania intramacrophage assay. On the set-up: scale not given: in the data most compounds retested in dose-response had high values. The assay is classed as functional, organism-based.

Among all 69,000 compounds or so, about 1,000 (1.4%) showed an effect of 50% or more. Only a selection was taken, and strong results are over-represented in it overall.

Regarding `NCC1[C@H]2CN(Cc3cccc(Cl)c3)C[C@@H]12` (some centres undefined), under “30.3 µM, […]”, the “Percent Effect” value is 88.17%. The same measure, in the same setting: the figure for `O=C(O)C(F)(F)F.c1cncc(N2CCO[C@H]3CN(CC4CCOC4)C[C@H]32)c1` (some centres undefined) is 31.71%; for `CCCc1nc2c(c(C)c(C)n2CCN(C)C)c(N)c1CC` it is 99.96%. The same measure, in the same setting: then `Cc1cccc(CN2C(=O)C[C@H]3[C@@H]2CCN3Cc2nccs2)n1.O=C(O)C(F)(F)F.O=C(O)C(F)(F)F`, with 2.484%; and `CC(=O)Nc1cccc(-c2ccccc2CCN)c1`, with -35.33%; and `COCC1CC2(CCN(Cc3cccnc3)CC2)CN1C(C)C` (centres undefined), with 20.26%. The same measure, in the same setting: then `O=C(O)C(F)(F)F.O=C(O)C(F)(F)F.c1cncc(OC[C@]23COC[C@H]2CN(C2CCC2)C3)c1`, with 24.17%; and `CCS(=O)(=O)N1CCc2c(COCCN(C)C)cncc2C1.O=C(O)C(F)(F)F.O=C(O)C(F)(F)F`, with 30.88%; and `O=C(O)C(F)(F)F.O=C(O)C(F)(F)F.O=C(O)C(F)(F)F.c1ccc(CO[C@@H]2CN(Cc3cccnc3)[C@@H]3COC[C@@H]32)nc1`, with -0.4082%. Turning to `O=C(O)C(F)(F)F.O=C(O)C(F)(F)F.c1ccc(CO[C@@H]2CN(Cc3nccs3)[C@@H]3COC[C@@H]32)nc1`, where the note is “30.3 µM, […]”, the “Percent Effect” value is reported as 56.79%.

For the molecule `O=C(c1ccc2c(c1)OCO2)N1CCC(C(=O)O)(c2ccccc2)CC1`, the “Percent Effect” value (30.3 µM, […]) is given as 0.8951%. On the same count and under the same terms, the figure for `O=C(Nc1ccc(F)cc1)N1CCC(CO)(Nc2ccccc2)CC1` is 1.566%; for `O=C(O)C(F)(F)F.c1ccc(NC[C@@H]2CCC[C@@H]3CN(Cc4cccnc4)C[C@@H]32)nc1` it is 38.85%; for `CCCn1cc(C(=O)NCCS(N)(=O)=O)c2ccccc21` it is 23.59%. Take `CC(C)N(C)Cc1cncc2c1CCN(Cc1ccoc1)C2.Cl.Cl.Cl`: the “Percent Effect” value (30.3 µM, […]) amounted to 28.71%. The same measure, in the same setting: then `O=C(O)C(F)(F)F.O=C(O)C(F)(F)F.O=C(c1ccco1)N1CCN2C[C@H](OCc3cccnc3)C[C@H]2C1`, with 15.93%; and `N#Cc1ccc(N2CCC(OC3CCOCC3)CC2)cc1Cl`, with 58.7%; and `O=C(C1CCOC1)N1CCC2(CCNCC2)C1` (centres undefined), with 11.74%. On the same count and under the same terms, the figure for `CCOc1ccc(C2SCC(=O)Nc3c2c(=O)[nH]n3C(C)C)cc1` (centres undefined) is -0.8562%; for `O=C(O)C(F)(F)F.c1cnc(N2CCCC3(CCN(CC4CCC4)C3)C2)nc1` (centres undefined) it is 67.66%; for `Fc1ccc(CN2C[C@@H](OCc3ccccn3)[C@H]3COC[C@H]32)cc1.O=C(O)C(F)(F)F.O=C(O)C(F)(F)F` it is 38.45%. For `COCCN1CC[C@@H]2CN(Cc3cccnc3OC)C[C@@H]2C1.O=C(O)C(F)(F)F.O=C(O)C(F)(F)F`, the “Percent Effect” value (30.3 µM, […]) is 55.04%. Same read-out and setting: then `CC(C)CN1CCC2(CC1)C(=O)Nc1ccc(C(=O)NC(C)C)cc12.O=C(O)C(F)(F)F`, with -1.007%; and `CC[C@H](C)[C@@H](CO)NC(C)Cc1ccccc1F` (some centres undefined), with 2.411%. Regarding `Cc1cc(CN2C[C@@H]3COC[C@]3(CNC(=O)c3ccno3)C2)no1`, for the setting “30 µM, 30.03 µM”, the “Percent Effect” value is on record as 11.65%.

Take `CN1CCCCC1c1cncc(Cl)n1.Cl` (centres undefined): where the note is “30.3 µM, […]”, the “Percent Effect” value was 9.533%.

`Cc1ccc(N2CCO[C@H]3CN(Cc4ccccn4)C[C@H]32)nn1.O=C(O)C(F)(F)F.O=C(O)C(F)(F)F.O=C(O)C(F)(F)F`: the “Percent Effect” value (30.3 µM, […]) is recorded as 63.6%. Turning to `CCCn1cc(C(=O)NCCCC(N)=O)c2ccccc21`, the “Percent Effect” value (30.3 µM, […]) is reported as 41.21%. Still for that read-out and setting: the figure for `O=C(C[C@@H]1COC[C@H]2CN(Cc3cccnc3)C[C@@H]12)NCC1CC1.O=C(O)C(F)(F)F.O=C(O)C(F)(F)F` is 18.63%. As to `CN1[C@H]2CC[C@@H]1CN(c1cc(Sc3cccs3)nc(N)n1)CC2`, the “Percent Effect” value (30.3 µM, […]) was determined as 2.015%. Consider `Cc1ccc(CN2C[C@@H]3CCN(Cc4ccncc4)C(=O)[C@H]3C2)s1.O=C(O)C(F)(F)F.O=C(O)C(F)(F)F`, for which, for the setting “30.3 µM, […]”, the “Percent Effect” value is 7.943%. Turning to `O=C(Cc1ccncc1)N1C[C@H]2CC[C@@H]1CN(Cc1cccnc1)C2`, the “Percent Effect” value (30.3 µM, […]) turned out to be 24.39%. Regarding `CN1C[C@H](NC(=O)c2cscn2)[C@@H]2OCCC[C@@H]21.O=C(O)C(F)(F)F`, where the note is “30.3 µM, […]”, the “Percent Effect” value turned out to be 54.94%. Regarding `COc1ccc(-c2ccccc2CCN)c(OC)c1`, the “Percent Effect” value (30.3 µM, […]) is on record as 75.35%.

For the molecule `Cc1nc(C2(NCc3cccc(F)c3F)CCCCC2)no1`, the “Percent Effect” value (30.3 µM, […]) is listed as 15.79%. Regarding `CN1CC[C@@H]2OC[C@H](C(=O)N(C)Cc3ccccn3)C[C@@H]2C1.O=C(O)C(F)(F)F.O=C(O)C(F)(F)F`, for the setting “30.3 µM, […]”, the “Percent Effect” value came out at 55.09%. Still for that read-out and setting: then `Cn1nc(CN2CCCCC(N)C2)c2c(Cl)cccc21` (centres undefined), with 74.89%.

As for `Cl.Cl.NCC1[C@H]2CN(CCc3ccccc3)C[C@@H]12` (some centres undefined), the “Percent Effect” value (30 µM, 30.03 µM) is 31.54%. `O=C(NC1CCC1)[C@H]1C[C@H]2NCCO[C@@H]2C1`: the “Percent Effect” value (30.3 µM, […]) is on record as 13.25%. With `Cc1cccc(CN2C[C@H](OCc3ccccn3)[C@H]3COC[C@H]32)n1.O=C(O)C(F)(F)F.O=C(O)C(F)(F)F`, for the setting “30.3 µM, […]”, the “Percent Effect” value came to 10.8%.

`CCCN1CCC(c2nc3ccc(C)cn3n2)CC1.O=C(O)C(F)(F)F`: under “30.3 µM, […]”, the “Percent Effect” value turned out to be 17.32%. Consider `Cl.O=C(N[C@H]1CN[C@H]2CCCO[C@H]21)c1cscn1`, for which the “Percent Effect” value (30 µM, 30.03 µM) turned out to be 25.22%.

On to `CCN1CCC2(CC1)C(=O)Nc1ccc(C(=O)NC)cc12.O=C(O)C(F)(F)F`, for which the “Percent Effect” value (30.3 µM, […]) was 1.318%.

In the case of `CNC(=O)CN1CCC12CCN(C(=O)Cc1ccccc1)C2.O=C(O)C(F)(F)F` (centres undefined), where the note is “30.3 µM, […]”, the “Percent Effect” value came out at 9.106%. The same measure, in the same setting: the figure for `CCCn1nc(C)c(-c2cncn2CC2(N(C)C)CCC(C)CC2)c1C` (centres undefined) is 1.091%. Take `Cc1noc(C)c1CN1C[C@H]2CN(Cc3cccc(F)c3)C[C@H]2C1.O=C(O)C(F)(F)F.O=C(O)C(F)(F)F`: the “Percent Effect” value (30.3 µM, […]) came out at 50.84%. Consider `CC(C)(O)CNc1ccc(C#N)c(C(F)(F)F)c1`, for which the “Percent Effect” value (30.3 µM, […]) stood at 100.1%. Take `O=C(O)C(F)(F)F.c1cnc(N2CCC3(CCCN(CC4CC4)C3)CC2)nc1`: the “Percent Effect” value (30.3 µM, […]) was found to be 32.8%. Still for that read-out and setting: the figure for `Cc1nnc([C@H]2C[C@@H]3CCN(Cc4cc(C)on4)C[C@H]3O2)[nH]1` is 19.71%; for `C[C@H]1C[C@H]2CN(Cc3ccccn3)CC[C@@H]2O1.O=C(O)C(F)(F)F.O=C(O)C(F)(F)F` it is 19.92%; for `Cl.NC(CC1CCCCC1)c1ccccc1` (centres undefined) it is 68.07%. The same measure, in the same setting: then `CNC(=O)[C@@H]1[C@H]2CNCCN2C[C@H]1c1ccccc1`, with 3%; and `Fc1cnc(N2CCN3C[C@H](Oc4cncnc4)C[C@H]3C2)nc1.O=C(O)C(F)(F)F.O=C(O)C(F)(F)F`, with 16.13%. Turning to `Cc1cc(CN2C[C@@H]3COC[C@]3(CN(C)C)C2)no1.O=C(O)C(F)(F)F.O=C(O)C(F)(F)F`, the “Percent Effect” value (30 µM, 30.03 µM) came out at -27.07%. For the molecule `CCCN1CCC[C@]2(CCC(=O)N2Cc2ccncc2)[C@H]1CC.O=C(O)C(F)(F)F.O=C(O)C(F)(F)F`, the “Percent Effect” value (30.3 µM, […]) was found to be -2.592%. For `CCc1c(C)[nH]c(C2(N)CCCC2)nc1=O.Cl`, for the setting “30.3 µM, […]”, the “Percent Effect” value is on record as 9.424%. On the same count and under the same terms, the figure for `Cc1cc(CNC2(c3ccccc3)CCCCC2)on1` is 51.47%. With `c1ccc(CN2C[C@@H]3OCCN(CC4CCCO4)[C@@H]3C2)nc1` (some centres undefined), for the setting “30 µM, 30.03 µM”, the “Percent Effect” value was 15.57%.

Take `Cc1ccc(N2CCO[C@H]3CN(Cc4ccncc4)C[C@H]32)nn1.O=C(O)C(F)(F)F.O=C(O)C(F)(F)F.O=C(O)C(F)(F)F`: the “Percent Effect” value (30 µM, 30.03 µM) is recorded as 16.14%. For `COCC(=O)N1CCC2(CCN(Cc3cccnc3)C2)CC1.O=C(O)C(F)(F)F.O=C(O)C(F)(F)F`, the “Percent Effect” value (30.3 µM, […]) is on record as 22.03%. The same measure, in the same setting: then `O=C(Nc1cccnc1)[C@H]1C[C@H]2OCC[C@H]2N(CC2CC2)C1.O=C(O)C(F)(F)F.O=C(O)C(F)(F)F`, with 5.172%; and `Cc1cc(CN2CC[C@@H]3O[C@@H](c4nnc(C)o4)C[C@H]3C2)no1`, with 55.35%; and `O=C(C[C@@H]1COC[C@H]2CN(Cc3cccnc3)C[C@@H]12)N1CCCC1.O=C(O)C(F)(F)F.O=C(O)C(F)(F)F`, with -30.89%. Still for that read-out and setting: then `CNS(=O)(=O)CC(=O)NC(C)Cc1ccccc1Br` (centres undefined), with 6.804%; and `Fc1cnc(N2CCCC3(CN(Cc4cccs4)CCO3)C2)nc1.O=C(O)C(F)(F)F` (centres undefined), with -13.69%. In the case of `C[C@@H]1C(=O)NC[C@H]2CN(Cc3ccsc3)C[C@H]21.O=C(O)C(F)(F)F`, where the note is “30 µM, 30.03 µM”, the “Percent Effect” value is on record as 28.53%.

In the case of `CCOc1ccc(-c2cc(CCN)ccc2OC)cc1`, the “Percent Effect” value (30.3 µM, […]) is on record as -5.145%. Turning to `c1ccc(N2CCCC3(CCN(Cc4nccs4)C3)C2)nc1` (centres undefined), under “30 µM, 30.03 µM”, the “Percent Effect” value stood at 40.77%. As for `CC(N)Cc1ccccc1Sc1ccc(O)cc1.CC(N)Cc1ccccc1Sc1ccc(O)cc1.O=C(O)C(=O)O` (centres undefined), the “Percent Effect” value (30.3 µM, […]) is given as 78.04%. On the same count and under the same terms, then `COCC1CN(c2ccc(C#N)c(Cl)c2)CCO1` (centres undefined), with 27.15%; and `Cc1noc([C@@H]2C[C@H]3OCC[C@H]3N(C(C)C)C2)n1.O=C(O)C(F)(F)F`, with -1.476%. For the molecule `c1ccc(CCN2C[C@@H]3OCCN(c4ncccn4)[C@@H]3C2)cc1`, the “Percent Effect” value (30.3 µM, […]) stood at 6.788%. In the case of `CC(C)CCN1C[C@@H]2OCCN(c3ncc(F)cn3)[C@@H]2C1.O=C(O)C(F)(F)F`, the “Percent Effect” value (30.3 µM, […]) was found to be -5.572%.

As for `Cc1noc(C)c1CN1CCCC2(CCN(C(=O)NC3CC3)C2)C1.O=C(O)C(F)(F)F` (centres undefined), the “Percent Effect” value (30 µM, 30.03 µM) was 17.52%.

On to `Cc1cc(CNC2(c3ccccc3)CCCCC2)no1`, for which the “Percent Effect” value (30.3 µM, […]) was determined as 4.963%. On the same count and under the same terms, the figure for `CN(C)c1nccc(N2CCO[C@H]3CN(Cc4ccco4)C[C@H]32)n1` is 57.89%; for `Fc1cnc(N2CCO[C@H]3CN(CC4CCCCC4)C[C@H]32)nc1.O=C(O)C(F)(F)F` it is -16.59%; for `N#Cc1ccc(NC2CCN(c3ncccn3)CC2)cc1Cl` it is -22.27%. Turning to `Cc1cc(CN2CC[C@H]3C[C@@H](c4nccs4)O[C@@H]3C2)no1`, the “Percent Effect” value (30.3 µM, […]) is 12.1%.
